For 13 compounds, growth results are on record in PubChem BioAssay (NCI).

Each structure is given as a SMILES string. Compounds without any hit were thinned out: in the full panel of roughly 83,000, 20% have a hit.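 Cells were grown in 96-well plates and exposed to the test compound at a single concentration for 48 hours; results are reported as percent growth, with values below 10 considered active.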 Unmarked numbers belong to inactive results. The source made the active and inactive calls.

In the assay the test system is MDA-MB-468 breast. Nature of the assay: NCI-60 one-dose screen, 48 h (100 = growth as untreated, 0 = no growth, -100 = all killed). The conditions noted are these: 10 µM unless noted.
In the case of `Clc1ccc2c(NCCCn3ccnc3)c3oc4ccccc4c3nc2c1`, the growth was 39.7%.

In the case of `COC(=O)[C@]12CCC(C)(C)C[C@H]1[C@H]1C(=O)C[C@@H]3[C@@]4(C)c5c([nH]c6ccccc6c5=O)C(C)(C)[C@@H]4CC[C@@]3(C)[C@]1(C)CC2`, the growth is 34.5%.

On to `COc1cc2cc(Oc3ccc(NC(=O)Nc4ccc(Cl)c(C(F)(F)F)c4)cc3)c(C)nc2cc1OCCN1CCCCC1`, for which the growth was -72.3% (active).

For `COc1cccc(NC(=O)Nc2ccc(Nc3ncnc4[nH]c(C)c(C)c34)cc2)c1`, the growth is 112%.

`O=S(=O)(NCCCNc1nccc(-c2c(-c3ccc(F)cc3)nc3sccn23)n1)c1ccc(F)cc1`: the growth is 50.5%.

With `O=C1/C(=C/c2ccccc2)COc2ccc(O)cc21`, the growth is 87.8%.

As to `CCC(=O)Oc1ccc(/C(=C(/C)Cc2cccc(OC)c2)c2ccc(OCCN(C)C)cc2)cc1`, the growth is 76.1%.

Take `COc1cc(/C=C/c2cc(/C=C/c3ccc(O)c(OC)c3)n(-c3c(Cl)cccc3Cl)c(=O)n2)ccc1O`: the growth is 29.6%.

Consider `O=C(/C=C/c1ccccc1)n1c(-c2ccccc2)nc2ccccc21`, for which the growth is 98.2%.

Take `COc1ccc(-c2nnc(N3CCN(C(=O)CN4CCN(c5ccc(OC)cc5)CC4)CC3)nc2-c2ccc(OC)cc2)cc1`: the growth is -54.8% (active).

Consider `Cc1cc2c(cc1C)N(C(=O)CCl)CCN2C(=O)CCl`, for which the growth was -76% (active).

Take `Fc1ccc(N/N=C/c2ccc(-n3cccn3)cc2)cc1`: the growth is 121%.

As to `Cc1nnc2c3nnc(-c4ccc(Cl)cc4)n3c3ccccc3n12`, the growth is 100%.
